Assay results taken from PubChem BioAssay (NCI).
The panel holds about 83,000 compounds, 20% with a hit somewhere; the sample as a whole holds those more often.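 Activity criterion: percent growth below 10, measured after cells in 96-well plates were exposed to a single compound concentration for 48 hours.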 Activity calls are given as the source filed them.

What was measured:
Assay in all cases: NCI-60 one-dose screen, 48 h (100 = growth as untreated, 0 = no growth, -100 = all killed)
Settings in all cases: 10 µM unless noted
[1] = tested on: NCI-H23 lung
[2] = tested on: NCI-H226 lung
[3] = tested on: NCI-H322M lung
[4] = tested on: HOP-62 NSCLC
[5] = tested on: NCI-H460 lung
[6] = tested on: HOP-92 NSCLC
[7] = tested on: A549/ATCC NSCLC
[8] = tested on: 786-0 renal
[9] = tested on: COLO 205 colon
[10] = tested on: DU-145 prostate
[11] = tested on: K-562 leukemia
[12] = tested on: MALME-3M melanoma
[13] = tested on: MDA-MB-231 breast
[14] = tested on: RXF 393 renal
[15] = tested on: SF-268 CNS
[16] = tested on: SF-295 CNS
[17] = tested on: SF-539 CNS
[18] = tested on: UACC-257 melanoma
[19] = tested on: M14 melanoma

Measured: growth

C=CCn1cc(C=C2C(=O)N(C)C(=O)N(C)C2=O)c2ccccc21
active: [2] -47.6%
inactive: [1] 84.4% | [3] 87.8% | [4] 97% | [5] 56% | [6] 91.2% | [7] 107% | [8] 101% | [9] 116% | [10] 108% | [11] 108% | [12] 97.4% | [13] 88.4% | [14] 89.9% | [15] 97.8% | [16] 66.4% | [17] 102% | [18] 94.4% | [19] 88.9%

C=COC(=O)CCN1CC1
inactive: [1] 100% | [2] 98.9% | [3] 102% | [4] 95% | [5] 105% | [6] 111% | [7] 102% | [8] 110% | [9] 114% | [10] 113% | [11] 111% | [12] 112% | [13] 103% | [14] 111% | [15] 106% | [16] 101% | [17] 103% | [18] 105% | [19] 102%

CCOc1ccccc1C(=O)OCC(Cl)(Cl)Cl
inactive: [1] 102% | [2] 101% | [3] 102% | [4] 99.9% | [5] 107% | [6] 113% | [7] 106% | [8] 99.6% | [9] 102% | [10] 99.8% | [11] 98.8% | [12] 109% | [13] 114% | [14] 109% | [15] 101% | [16] 105% | [17] 101% | [18] 112% | [19] 103%

CC12CC(=O)C3(SC#N)C(CCC4=CC(=O)CCC43C)C1CCC2=O (configuration not stated)
inactive: [1] 99.1% | [2] 94.1% | [3] 96% | [4] 106% | [5] 96.2% | [6] 90.7% | [7] 107% | [8] 90% | [9] 66% | [10] 46.2% | [11] 89% | [12] 50.2% | [13] 100% | [14] 56.5% | [15] 101% | [18] 75.9% | [19] 89%

COc1cc(/C=C\c2cc(OC)c(OC)c(OC)c2)cc(N/C=C\C(=O)c2cc(OC)c(OC)c(OC)c2)c1OC
inactive: [1] 29.6% | [2] 47.2% | [3] 36.8% | [4] 13.3% | [5] 17.3% | [7] 40% | [8] 44% | [10] 27.2% | [11] 16.2% | [12] 25.9% | [13] 42.7% | [14] 17.4% | [15] 41.1% | [18] 68.1%
active: [6] -9.27% | [9] 3.1% | [17] -9.74% | [19] 2.89%

N#CC1(C#N)C(c2ccc(N(CCCl)CCCl)cc2)OC23CCCCC2C1(C#N)C(=N)O3 (configuration not stated)
active: [2] 9.15%
inactive: [1] 61.5% | [3] 94.2% | [4] 89.2% | [5] 30.1% | [6] 88.5% | [7] 97.3% | [8] 88.6% | [9] 104% | [10] 56.4% | [12] 96.9% | [13] 95.3% | [14] 73.9% | [15] 69.6% | [16] 108% | [17] 85% | [18] 87.9% | [19] 93.9%

C[n+]1c(/C=C/c2ccc(N(CCCl)CCCl)cc2)sc2ccccc21
inactive: [1] 44.9% | [2] 73.7% | [3] 95% | [4] 52.2% | [5] 20.7% | [6] 61.9% | [7] 40.2% | [8] 50.3% | [9] 32.2% | [10] 45.2% | [11] 15.3% | [12] 54% | [13] 80.8% | [14] 85.6% | [15] 57.7% | [16] 55.7% | [17] 45.4% | [18] 64.7% | [19] 64.7%

CCCCCCCCOC(=O)CCN1CC1
inactive: [1] 111% | [2] 93.5% | [3] 107% | [4] 124% | [5] 115% | [6] 77% | [7] 99.1% | [8] 107% | [9] 116% | [10] 98.5% | [11] 119% | [12] 110% | [13] 114% | [14] 107% | [15] 95.9% | [16] 120% | [17] 99.4% | [18] 103% | [19] 107%

CCOC(=O)[C@@H](C)C[C@H](Cc1ccccc1)NC(=O)c1csc([C@@H](C[C@H](C(C)C)N(C)C(=O)[C@@H](NC(=O)[C@H]2CCCCN2C)C(C)(C)CC)OC(C)=O)n1
inactive: [1] 26.9% | [3] 34.4% | [4] 18.8% | [6] 16% | [7] 10.1% | [12] 11.9% | [14] 23.5% | [15] 12.3% | [18] 48.1%
active: [2] -41.7% | [5] -10.1% | [8] 1.55% | [9] -62.6% | [10] 0.285% | [11] 5.03% | [13] -1.28% | [16] -4.66% | [17] -28.4% | [19] -26.8%
